Data published in PubChem BioAssay AID1671192 (National Center for Advancing Translational Sciences (NCATS), 2021).
Inconclusive results are not listed. Values without a mark were called inactive. Calls come from the whole dose curve; as a rule, active = well fitted curve in the direction sought with a large enough effect; inconclusive = small, poorly fitted or top-dose-only effect, or another doubt; inactive = no such curve, though single readings can be large or run the other way.

What follows are compounds tested against Polyunsaturated fatty acid lipoxygenase ALOX15 (Homo sapiens) (UniProt P16050) (assay: Counterscreen qHTS for inhibitors of human arachidonate 12S-lipoxygenase (ALOX12): ALOX15 Assay). Conditions: purified ALOX15 enzyme activity; series mostly up to 110 µM; activity change, negative = inhibition: at the top concentration.
Outline: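 Xylenol orange–ferric complex formation, read as the 573 nm to 405 nm absorbance ratio, tracks product from 50 uM arachidonic acid turned over for 30 min at RT. Enzyme is 40 nM ALOX15, pH 7.5 HEPES buffer, compound-preincubated 15 min.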
Note: 0% is about no effect.

Chain of Polyunsaturated fatty acid lipoxygenase ALOX15 (Homo sapiens) (P16050 whole entry, looked up): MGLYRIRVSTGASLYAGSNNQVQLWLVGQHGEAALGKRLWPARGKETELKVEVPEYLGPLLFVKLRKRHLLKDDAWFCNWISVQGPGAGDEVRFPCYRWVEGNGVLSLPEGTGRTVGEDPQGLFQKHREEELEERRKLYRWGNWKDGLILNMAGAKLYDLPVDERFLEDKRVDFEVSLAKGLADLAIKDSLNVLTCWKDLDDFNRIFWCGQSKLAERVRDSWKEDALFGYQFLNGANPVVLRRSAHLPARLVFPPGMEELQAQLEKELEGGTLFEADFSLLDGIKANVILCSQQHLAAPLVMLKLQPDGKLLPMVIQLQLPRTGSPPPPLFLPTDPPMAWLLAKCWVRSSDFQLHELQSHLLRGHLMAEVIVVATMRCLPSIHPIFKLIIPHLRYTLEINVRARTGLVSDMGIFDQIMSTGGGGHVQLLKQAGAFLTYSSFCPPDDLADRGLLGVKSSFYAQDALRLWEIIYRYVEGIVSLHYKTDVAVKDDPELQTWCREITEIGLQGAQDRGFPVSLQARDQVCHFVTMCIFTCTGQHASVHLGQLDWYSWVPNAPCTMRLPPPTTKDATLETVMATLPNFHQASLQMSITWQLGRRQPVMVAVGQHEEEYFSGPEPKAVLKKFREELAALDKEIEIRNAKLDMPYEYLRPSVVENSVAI

Row | SMILES | activity change, negative = inhibition
1 | CC(CO)Nc1ncnc2c1CN(C1CCCNCC1)C(=O)CN2C (stereo not drawn) | -29% [at 146 µM]
2 | Cc1cc(Cl)ccc1NC1CN(C(=O)OC(C)(C)C)C1 | -10.9% [at 146 µM]
3 | O=C(c1cc(C2CC2)nc2onc(C3CCCN3)c12)N1CCC(F)CC1 (stereo not drawn) | -8.64%
4 | NCc1ccc(-c2ccccn2)cc1 | -4.33% [at 233 µM]
5 | CN1CC(=O)N(C2CCCNCC2)Cc2c1ncnc2N1CCc2ccccc2C1 (stereo not drawn) | -3.43%
6 | O=C1NCc2ccccc2CC12CCN(Cc1c[nH]c3ccccc13)CC2 | -32%
7 | COc1cccc(O)c1CN1CCCC12Cc1ccccc1CNC2=O (stereo not drawn) | -14.9%
8 | O=C1NCc2ccccc2CC12CCN(Cc1cc(O)cc(O)c1)C2 (stereo not drawn) | 7.36% [at 146 µM]
9 | COc1ccc(N2CC3CCC(C2)N3CC(C)C)cc1 | 3.97% [at 146 µM]
10 | CN1CCCC2(Cc3ccccc3CN(C(=O)c3ccc(Cl)cc3)C2)C1 (stereo not drawn) | -23.7%
11 | COc1ccc(-c2nc(C3CC3)nc3c2CN(C(=O)c2ccccc2)CC3)cc1 | 3.82%
12 | NCc1ccccc1-c1cc(C(F)(F)F)ccc1Cl | -8.37% [at 146 µM]
13 | O=C(c1ccccc1)N1CCn2c(nnc2C2CCNCC2)C1 | -2.91% [at 146 µM]
14 | O=C1NCc2ccccc2CC12CCN(Cc1cccc(C(F)(F)F)c1)C2 (stereo not drawn) | -18.5%
15 | O=C1NCc2ccccc2CC12CCN(Cc1ccc(O)cc1)CC2 | -10.6% [at 146 µM]
16 | COc1ccc(N2CC3CCC(C2)N3Cc2cccc(Cl)c2)cc1 | -20.7%
17 | O=C1Nc2ccccc2CN(CC2CC2)C12CCNCC2 | -9.42%
18 | CC(=O)NCCC(=O)N1Cc2ccccc2CC2(CCCCN2CC2CCNC2)C1 (stereo not drawn) | -25.7%
19 | O=C(NC1CCNCC1)c1cc(C2CC2)nc2onc(C3CCCN3)c12 (stereo not drawn) | -15.5%

Row | SMILES | activity change, negative = inhibition
20 | COc1ccccc1C(=O)N1CCn2c(nnc2C2CCNCC2)C1 | -4.23% [at 146 µM]
21 | NCc1ccccc1-c1ccc(O)cc1 | -16.9% [at 146 µM]
22 | Nc1ccccc1CN1CCCC2(Cc3ccccc3CNC2=O)C1 (stereo not drawn) | -0.583% [at 146 µM]
23 | O=C1NCc2ccccc2CC12CCN(Cc1ccc(Br)s1)CC2 | -30%
24 | O=C(c1ccccc1F)N1CCc2nc(C3CC3)nc(-c3ccc(Cl)cc3)c2C1 | -19.9%
25 | Cc1ccc(C(=O)N2CCCC3(CC(c4cccnc4)=NO3)C2)cc1 (stereo not drawn) | -12.4% [at 146 µM]
26 | O=C1NCc2ccccc2CC12CCN(Cc1ccnc3ccccc13)C2 (stereo not drawn) | 12.1%
27 | O=c1n(-c2ccc(Cl)cc2)nc2n1CCN([S+](=O)([O-])c1ccccc1)C2 | -12.1%
28 | CC(=O)N1CCCC2(CC(c3ccccn3)=NO2)C1 (stereo not drawn) | -18.8% [at 233 µM]
29 | NC(Cc1ccccc1)C(=O)N1CCC2(CC1)CN(C(=O)c1ccc(Cl)cc1)CCO2 (stereo not drawn) | -6.02%
30 | CN1CC(=O)N(C2CCCNC2)Cc2c1ncnc2N1CCN(Cc2ccccc2)CC1 (stereo not drawn) | -18.3%
31 | O=[S+]([O-])(c1ccccc1)N1CC(Oc2ccc3c(c2)OCO3)C1 | -9.22% [at 146 µM]
32 | CN(C)C(=O)N1CCn2c(nnc2-c2cncc(Br)c2)C1 | -17% [at 146 µM]
33 | O=C1Nc2ccccc2CC12CN(Cc1c[nH]c3ccccc13)C2 | -21.2% [at 146 µM]
34 | O=C(O)CCC(=O)N1Cc2ccccc2CC2(CCCN2Cc2ccccc2)C1 (stereo not drawn) | -22.9%
35 | O=C1NCc2ccccc2CC12CCN(Cc1c[nH]c3ccccc13)C2 (stereo not drawn) | 8.74%
36 | CC(C)Nc1ncnc2c1CN(C1CCCNC1)C(=O)CN2C (stereo not drawn) | -15.1% [at 146 µM]
37 | Cc1ccsc1CN1CCC2(Cc3ccccc3CNC2=O)C1 (stereo not drawn) | 11.6% [at 146 µM]
38 | CC(=O)N1CCn2cc(C(=O)N3CCOCC3)nc2C1 | -15.5% [at 146 µM]
